# Screening results from PubChem.
# TDP1 cell CPT – growth inhibition of DT40 Tdp1-/-;hTDP1 cells with camptothecin (screen for TDP1 inhibitors); actives 12% (n = 420,000); chicken DT40 Tdp1-/-;hTDP1 cells + 20 nM CPT, ATP luminescence, 48 h; Potency, µM (highest dose often 46.2 µM), for inactives: at the top dose activity change, negative = growth inhibition, usual class: inhibitors; note: nearly all actives have a fitted effect of over 55% in size
#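 Chicken DT40 Tdp1-/- cells stably complemented with human TDP1 were seeded at 400 cells/well in medium containing 20 nM camptothecin, exposed to pin-transferred compounds, and grown at 37 °C for at least 48 hr. Viability was read as ATP luminescence.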
# VDR inhibitor – inhibitors of human vitamin D receptor; P11473; VDR-SRC2-3 peptide fluorescence polarization, 2 h; Potency, µM, inactives show max response, negative = inhibition, most hits filed as inhibitors; actives 0.93% (n = 400,000)
#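 Compounds are added to VDR with labelled SRC2-3 coactivator peptide and held 2 h at room temperature. Inhibition of the VDR–peptide interaction is then read as a change in fluorescence polarization.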
# TDP1 cell noCPT – qHTS for Inhibitors of human tyrosyl-DNA phosphodiesterase 1 (TDP1): qHTS in cells in absence of CPT; DT40 Tdp1-/- hTDP1 cells, no CPT, ATP luminescence, 48 h; actives 15% (n = 420,000); Potency, µM (series often up to 46.2 µM), inactives show top-dose activity change, negative = growth inhibition, most hits filed as inhibitors; note: nearly all actives have a fitted effect of over 55% in size
#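 DT40 Tdp1-/-;hTDP1 cells, no CPT (DMSO vehicle only), 400 cells/well; compounds pin-transferred; ≥48 hr, 37 °C; CellTiter-Glo 30 min RT dark, luminescence read.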
# PLK1 PBD block – inhibitors of human PLK1 polo-box domain binding; AID 720504; actives 2.8% (n = 360,000); Plk1 PBD binding of FITC phosphopeptide, fluorescence polarization; Potency, µM, for the others: max response, negative = inhibition, most hits filed as inhibitors; P53350; note: series mostly up to about 57 µM; nearly all actives have a fitted effect of over 65% in size
# KAT2A inh – GCN5L2 (KAT2A) acetyltransferase inhibition. Q92830. GCN5L2 HAT assay, ThioGlo1 CoA-SH fluorescence. Potency, µM (top dose mostly 58.9 µM), for the others: at the highest dose activity change, negative = inhibition, actives largely listed as inhibitors. actives 0.21% (n = 390,000)
# Target sequence (Q92830 whole entry, looked up): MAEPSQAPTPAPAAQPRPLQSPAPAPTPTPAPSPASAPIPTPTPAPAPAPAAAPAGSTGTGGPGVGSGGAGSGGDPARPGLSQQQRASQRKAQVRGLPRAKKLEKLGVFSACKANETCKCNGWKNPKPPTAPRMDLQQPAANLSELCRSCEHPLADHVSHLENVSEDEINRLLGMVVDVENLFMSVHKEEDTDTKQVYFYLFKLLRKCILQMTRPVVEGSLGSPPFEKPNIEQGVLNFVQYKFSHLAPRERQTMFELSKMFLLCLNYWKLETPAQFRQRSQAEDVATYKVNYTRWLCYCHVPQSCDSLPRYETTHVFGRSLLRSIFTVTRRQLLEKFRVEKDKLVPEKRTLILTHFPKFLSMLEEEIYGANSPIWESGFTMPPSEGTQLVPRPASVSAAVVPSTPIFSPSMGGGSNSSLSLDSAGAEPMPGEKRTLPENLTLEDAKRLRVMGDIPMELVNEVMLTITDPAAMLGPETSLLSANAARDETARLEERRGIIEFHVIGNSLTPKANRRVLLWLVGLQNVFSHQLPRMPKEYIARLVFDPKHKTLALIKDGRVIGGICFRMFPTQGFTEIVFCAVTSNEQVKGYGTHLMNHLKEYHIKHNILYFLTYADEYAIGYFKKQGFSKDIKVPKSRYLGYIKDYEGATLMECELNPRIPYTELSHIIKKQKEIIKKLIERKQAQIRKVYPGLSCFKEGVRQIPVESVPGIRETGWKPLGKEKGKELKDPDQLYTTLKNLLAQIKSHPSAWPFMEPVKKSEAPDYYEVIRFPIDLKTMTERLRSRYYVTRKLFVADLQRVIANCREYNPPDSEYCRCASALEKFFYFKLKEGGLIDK
#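 ThioGlo1-coupled HAT assay: 20nM GCN5L2, 70uM acetyl-CoA, 75uM H3(1-25) peptide, pH 7.5. Fluorescence read at 340/540nm at start and after 20 min at room temperature.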
# TDP1 inh – TDP1 (human) enzyme inhibition; actives 0.28% (n = 350,000); Q9NUW8; AID 485290; recombinant TDP1, AlphaScreen DNA substrate cleavage; Potency, µM (titrated, usually from 130 µM), without a hit: at the highest dose activity change, negative = inhibition, hits mostly inhibitors; note: nearly all actives have a fitted effect of over 40% in size
#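 Signal: AlphaScreen proximity between streptavidin donor and anti-FITC acceptor beads on intact substrate. Reaction: Tdp1 1 nM, substrate 15 nM final, 5 min RT after 15 min compound preincubation.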
# Starred values were filed as active, the others as inactive; ? = inconclusive; . = not tested or not shown; [ ] = another dose, or the depositor's remark. Only some compounds are listed: those with a hit (about 18% of all), similar ones and a draw of the others. Calls come from the whole dose curve; as a rule, active = well fitted curve in the direction sought with a large enough effect; inconclusive = small, poorly fitted or top-dose-only effect, or another doubt; inactive = no such curve, though single readings can be large; an effect the other way counts as inactive or inconclusive. % is set by controls: 0 for no effect and ±100 for the full control effect; potency is the fitted concentration of half-maximal effect.
SMILES,TDP1 cell CPT,VDR inhibitor,TDP1 cell noCPT,PLK1 PBD block,KAT2A inh,TDP1 inh
Cc1cc(N2CCN(C(=O)/C=C/C(=O)O)CC2)c2ccccc2n1,1%,-28%,-2%,-10%,-11%,.
CCc1nc2c(OCc3ccc(C(=O)N(C)C)cc3)cccn2c1N(C)C(=O)c1ccc(C)cc1,1%,.,-23%,-9%,.,.
CCn1c(C(=O)Nc2ccccc2C(=O)OC)cc2sc(Cl)cc21,0%,-3%,-16%,.,-1%,1%
O=C(C1CCN(S(=O)(=O)c2ccc(Br)s2)CC1)N1CCN(c2cccc(Cl)c2)CC1,?,-9%,?,.,-11%,8%
CC(=O)Nc1ccc(-c2ccnc3c2CC(C(=O)NCCc2ccccc2)O3)cc1 (stereo not given),?,.,?,-2%,.,.
CC(C)C1C(=O)N(Cc2cn(CC3CCCCC3)nn2)CCS(=O)(=O)N1Cc1ccc(-c2ccc(F)nc2)cc1 (stereo not given),?,.,13µM*,4%,.,.
CC1Nc2ncnc(N3CCN(c4ccccc4)CC3)c2N(Cc2ccccc2)C1=O (stereo not given),?,-17%,16µM*,-12%,0%,0%
Cc1ccc(C)c(NC(=O)CSc2n[nH]c(-c3ccncc3)n2)c1,-7%,-14%,-20%,-6%,-15%,-1%
CC1(C(=O)NS(=O)(=O)c2ccccc2)CCN1C(=O)C1(c2ccc(Cl)cc2)CC1 (stereo not given),?,.,0%,-15%,.,.
Cc1ccn2c(NC(=O)c3cccc(Cl)c3)c(-c3ccccc3)nc2c1,?,-3%,23µM*,.,-3%,3%
CN(C)c1ccc(C2C3=C(CCCC3=O)OC3=C2C(=O)CCC3)cc1,-15%,12%,-2%,-4%,3%,7%
O=C(c1ccc(Nc2nccc(-c3cc4ccccc4s3)n2)cc1)N1CCC(N2CCCC2)CC1,.,45%,.,.,0%,19%
COc1cc(C(=O)NC(=S)NNC(=O)c2cnccn2)cc(OC)c1OC,?,-17%,?,-21%,-2%,8%
COc1ccc(S(=O)(=O)N(C)C[C@@H]2OCCCC[C@H](C)Oc3ccc(NC(=O)Nc4ccc(C(F)(F)F)cc4)cc3C(=O)N([C@H](C)CO)C[C@H]2C)cc1,19%,.,7.3µM*,-19%,.,.
COc1ccccc1NC(=O)c1cc2cc(Br)ccc2cc1O,6.5µM*,?,3.7µM*,-27%,-6%,0%
OC(COCC(F)(F)C(F)(F)C(F)(F)C(F)F)Cn1c2ccc(Cl)cc2c2cc(Cl)ccc21 (stereo not given),3.7µM*,-9%,2.6µM*,6%,-2%,-5%
Cc1ccc(CN2C(=O)CC(c3ccc(Cl)cc3)c3c(C)nn(-c4nc(C)cc(C)n4)c32)cc1 (stereo not given),?,6%,21µM*,.,-7%,2%
CCc1ccc(-c2cc3c(=O)n(CC(=O)NCCCN4CCC(Cc5ccccc5)CC4)nc(C)n3n2)cc1,?,-16%,?,-4%,-14%,2%
CCc1nnc(NS(=O)(=O)c2ccc(NC(=S)NC(=O)/C=C/c3ccc(OC)cc3)cc2)s1,-8%,1%,-2%,27µM*,1%,1%
Cc1cc(Cl)c2oc(C(=O)N3CCN(C(=O)c4ccco4)CC3)c(C)c2c1,16µM*,-9%,?,-27%,-3%,3%
CN(C)c1ccc(C=C2C(=O)c3ccccc3C2=O)cc1,-5%,.,-21%,.,.,.
COc1ccc(OC)c(NC(=O)Cn2cc(C(=O)c3ccco3)c3ccccc32)c1,?,-11%,16µM*,-4%,-5%,2%
CCCn1c2ccccc2c2cnn(CC(=O)NCCCOC)c(=O)c21,-3%,4%,-14%,2%,-1%,.
COc1ccc(Cn2c(CCC(=O)NCc3cccc(Cl)c3)nc3cccnc32)cc1,?,1%,?,.,0%,4%
COc1ccc(CC(N)c2csc(NC(=O)NCCc3ccc(OC)c(OC)c3)n2)cc1 (stereo not given),18µM*,.,?,2%,.,.
SMILES,TDP1 cell CPT,VDR inhibitor,TDP1 cell noCPT,PLK1 PBD block,KAT2A inh,TDP1 inh
CC1(C)CC(NC(=O)c2cccc(S(=O)(=O)N(Cc3ccccc3)c3ccccc3)c2)CC(C)(C)N1,?,-25%,?,-10%,-4%,1%[0.505 µM]
COc1ccc(-c2c[n+](CC(=O)N3c4ccccc4Sc4ccccc43)c3n2CCC3)cc1,2.3µM*,0%,2.1µM*,-4%,?,5%
COc1ccc(CCNC(=S)Nc2ccc(S(=O)(=O)Nc3ncccn3)cc2)cc1OC,9%,-6%,15%,-15%,1%,6%
COc1ccc(S(=O)(=O)n2nc(-c3ccco3)nc2NCc2ccc(N(C)C)cc2)cc1,?,-3%,?,.,-10%,7%
COc1ccc(NC(=O)CSc2nccn2Cc2ccc(F)cc2)cc1,?,-7%,-29%,-10%,-15%,5%
COc1cccc(C(=O)N2CCC2(C)C(=O)O)c1 (stereo not given),-14%,.,1%,-2%,.,.
CC(=O)OC1(C(C)=O)CCC2C3CC(Cl)C4=CC(=O)CCC4(C)C3CCC21C (stereo not given),?,-9%,23µM*,-12%,.,.
Cc1ccc2oc(C(=O)N(Cc3ccc(N(C)C)cc3)CC3CCCO3)c(C)c2c1 (stereo not given),?,-8%,18µM*,-5%,-7%,14%
Cc1cccc(N2CCN(c3ncnc4onc(C)c34)CC2C)c1 (stereo not given),4.6µM*,11%,2.3µM*,.,-9%,4%
CO/N=C/c1ccc(Oc2ccc(C)cc2)c([N+](=O)[O-])c1,?,28µM*,21µM*,12µM*,-12%,3%
CCn1ncc(/C=C2/SC(=S)NC2=O)c1C,-16%,-1%,-21%,-4%,-3%,0%
O=C(CSc1nc2scc(-c3ccco3)c2c(=O)n1-c1ccccc1)NCC1CCCO1 (stereo not given),-8%,-5%,-10%,-4%,?,-4%
O=C(Nc1cccc(-c2nc3ccccc3s2)c1)c1cc(-n2cnnc2)ccc1Cl,9.2µM*,-6%,16µM*,-20%,0%,7%
COc1ccc(S(=O)(=O)N2CCCCC2)cc1NC(=O)c1cccs1,-21%,-2%,4%,-10%,-1%,0%
COC(=O)c1cccc(NC(=S)NCCC2=CCCCC2)c1,12µM*,6%,10µM*,-10%,-9%,5%
O=C(CCc1nc2sc3c(c2c(=O)[nH]1)CCCC3)Nc1cccc(Cl)c1,?,-15%,21µM*,-20%,2%,.
COc1ccc(OC)c(CCNC(=O)CS(=O)(=O)Cc2nc(-c3cccc(Cl)c3)oc2C)c1,?,-5%,?,.,-4%,6%
CC(C)(C)n1nnnc1C(c1ccncc1)N(Cc1ccccc1)Cc1ccco1 (stereo not given),?,-20%,23µM*,-8%,-11%,12%
